The list is not random: actives were taken first. Their share in the collection is about 0.5%.
RTF Ca sens act – cardiac RTF calcium sensitization; P19429+P45379; IANBD-labeled TnC RTF fluorescence at EC20 calcium; 0% EC20 calcium, 100% full calcium; activation, % at 7.2 µM; actives 0.24% (n = 340,000); AID 493008;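 active = activation above the mean over all tested compounds plus 3 SD, cut at about 30% in these data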;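 note: rise in fluorescence read as greater calcium sensitivity of cardiac thin filaments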
RTF Ca sens inh – cardiac RTF calcium desensitization | P19429+P45379 | IANBD-labeled cardiac RTF, Ca2+ fluorescence | inhibition, % at 7.15 µM | actives 0.12% (n = 340,000);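 active = inhibition above the mean inhibition of all tested compounds plus 3 SD, cut at about 17% in these data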;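 note: assay run at fixed EC70 calcium of 1.6 mM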
LANA DNA inh – inhibitors of KSHV LANA C-terminal domain DNA binding; MBP-C-LANA/FAM-LBS DNA binding, fluorescence polarization; inhibition, % at 9 µM; actives 0.078% (n = 340,000); AID 504423;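 active = highest replicate inhibition at or above 60% at 9 µM, even if other replicates fall short; inactive = all replicates below 60% inhibition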;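 note: 0% = neutral control wells and 100% = 4 µM acridine orange control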
Keap1-Nrf2 PPI – disrupts human Keap1 binding to Nrf2 peptide; Q14145; Keap1 Kelch-Nrf2 peptide fluorescence polarization, 1536-well; inhibition, % at 9.4 µM; actives 0.15% (n = 340,000); AID 504523; in the data active = inhibition above about 12%;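 note: human Keap1 Kelch domain with fluorescein labeled Nrf2 9mer peptide probe; 0% = neutral control wells and 100% = peptide positive control; higher means more block of Keap1 binding to Nrf2 peptide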
Target sequence (Q14145 whole entry, looked up, the tested form may be a part): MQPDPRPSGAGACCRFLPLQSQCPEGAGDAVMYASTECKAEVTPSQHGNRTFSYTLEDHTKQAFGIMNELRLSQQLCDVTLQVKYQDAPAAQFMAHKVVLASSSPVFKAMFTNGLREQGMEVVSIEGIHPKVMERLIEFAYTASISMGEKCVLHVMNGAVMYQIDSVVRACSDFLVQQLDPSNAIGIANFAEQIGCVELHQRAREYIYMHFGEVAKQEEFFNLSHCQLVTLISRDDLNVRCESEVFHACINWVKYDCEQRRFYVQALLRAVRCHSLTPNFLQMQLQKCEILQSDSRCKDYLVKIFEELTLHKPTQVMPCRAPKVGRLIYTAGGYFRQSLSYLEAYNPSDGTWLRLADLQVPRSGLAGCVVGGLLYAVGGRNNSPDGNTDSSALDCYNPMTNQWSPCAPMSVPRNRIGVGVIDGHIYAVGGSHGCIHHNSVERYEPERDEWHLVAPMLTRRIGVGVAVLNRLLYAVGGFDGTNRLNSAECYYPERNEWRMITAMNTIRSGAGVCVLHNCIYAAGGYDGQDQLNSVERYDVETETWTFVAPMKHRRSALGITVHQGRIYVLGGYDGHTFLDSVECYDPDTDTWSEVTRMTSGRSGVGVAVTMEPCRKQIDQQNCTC
* marks the source's active call; other numbers are inactive results; i = inactive; . = not tested or not shown; + = active, no number.

SMILES | RTF Ca sens act | RTF Ca sens inh | LANA DNA inh | Keap1-Nrf2 PPI
CCCCCn1nc(-c2ccccc2)c2nc3ccccc3nc21 | 21 | -6 | 94* | 1
CCN(CCCNC(=O)C1c2ccccc2C(=O)N(CCOC)C1c1ccc(F)cc1)Cc1ccccc1 (stereo unspecified) | 1 | -9 | 83* | 3
C=C(C)C(=O)Nc1cccc(C2=NOC3(C2)C[C@@H](C(N)=O)N(C(=O)C2(C)CC2)C3)c1 (stereo partly specified) | 3 | -4 | 105* | -1
COc1ccccc1/C=C/C=C1\Oc2c(ccc(O)c2CN2CCN(CCO)CC2)C1=O | 239* | -222 | -1 | -148
N#CC(C#N)=C1C=C2C=C(N3CCOCC3)CCC2CC1 (stereo unspecified) | + | i | -17 | -102
CCN(CC)c1ccc(/C=c2\sc3nc4ccccc4n3c2=O)c(O)c1 | 53* | -81 | 2 | -8
CCC(C)c1ccccc1NC(=O)CN1CCN(C/C=C/c2ccccc2)CC1 (stereo unspecified) | 5 | -8 | 0 | 8
O=C(NCC1CCCO1)c1cc2ccccc2o1 (stereo unspecified) | -4 | 1 | -1 | -2
CCOC(=O)Cc1csc(NC(=O)c2sc3nc4c(C)cc(C)cc4cc3c2N)n1 | 12 | -30 | 4 | -3
CCOc1ccccc1C1C(C#N)=C(N)SC(N)=C1C#N | 30* | -56 | 0 | -40
Cc1ccc(C(=O)NCCN(C)C)c(C)c1 | 7 | -8 | 0 | 0
CCc1ccc(C2C(C#N)=C(N)SC(N)=C2C#N)cc1 | 40* | -43 | -3 | -18
CCN(C(=O)CN1CCCc2cc(C)ccc21)c1c(N)n(Cc2ccccc2)c(=O)[nH]c1=O | 16 | -28 | 0 | 2
O=C(COC(=O)c1ccc([N+](=O)[O-])cc1)Nc1ccccc1C(=O)NC1CC1 | 0 | -1 | -1 | 0
Cc1ccccc1NC(=O)C1CCN(C2=NS(=O)(=O)c3ccccc32)CC1 | 8 | -5 | 61* | 1
CC(=O)C(Cc1ccccc1)NC(=O)COC(=O)c1ccc(-n2cnnn2)cc1 (stereo unspecified) | -8 | 5 | 0 | 2
C=CCN1C(=O)/C(=C/C=C2/N(CC)c3ccc(S(=O)(=O)N(C)C)cc3N2CC)SC1=S | 429* | -445 | -27 | -40
COc1ccccc1-[n+]1c(C)cc(/C=C2\Sc3ccccc3N2C)cc1C | 48* | -62 | -16 | -10
O=C(Nc1ccccn1)C1CCCN1S(=O)(=O)c1ccc(Cl)cc1 (stereo unspecified) | 6 | -1 | 0 | 4
Cc1ccc2c(c1)c(/C=C/c1cc[n+](C)cc1)c(C)n2C | 241* | -286 | -68 | -239
CC(=O)n1c(C=Nc2ccc(Cl)cc2)c(O)c2ccccc21 | 38* | -1 | 3 | 7
COc1cc(C(=O)OCC(=O)c2cc(C)n(CC3CCCO3)c2C)ccc1OCC(=O)N1CCOCC1 (stereo unspecified) | 2 | -6 | 1 | -2
C=C(C)C(=O)Nc1cccc(C2=NOC3(C2)C[C@@H](C(N)=O)N(C(=O)C(=C)C)C3)c1 (stereo partly specified) | 9 | 0 | 25 | -2
Cc1ccnc(SCC(=O)c2cc3ccccc3o2)n1 | 0 | -1 | 74* | 2
CCOc1ccc(C2OC34CCCCC3C(C#N)(C#N)C2(C#N)C(=N)O4)cc1OC (stereo unspecified) | 29 | -35 | 42 | 19*
SMILES | RTF Ca sens act | RTF Ca sens inh | LANA DNA inh | Keap1-Nrf2 PPI
CC1CCc2sc(NC(=O)C3CC(Cl)=CCC3C(=O)O)c(C#N)c2C1 (stereo unspecified) | . | . | -1 | -1
CC1CCN(c2ccc3c(c2)S(=O)(=O)c2cccc(C(=O)NCc4ccc(F)cc4)c2C3=O)CC1 | 105* | 3 | 27 | 4
Cc1cccc(NC(=O)c2cc(-c3cccnc3)nc3c(C)cccc23)n1 | -2 | -11 | 0 | 0
CCN(CC)c1ccc(/C=C2\C(=O)c3ccc(C(=O)O)cc3C2=O)cc1 | 74* | -98 | -45 | -189
O=C1COc2ccc(C(=O)COC(=O)c3nc(Cl)ccc3Cl)cc2N1 | -11 | -2 | 0 | 4
O=C(O)Cc1c[nH]c2ccccc12 | -1 | -5 | -1 | 4
COc1ccc(NC(=O)CSc2nc(O)cc(=O)n2-c2ccccc2OC)cc1 | -1 | -6 | 3 | 1
CCOC(=O)c1ccccc1NC(=O)COC(=O)c1ccccc1C(=O)N(C)c1ccccc1 | -4 | 5 | 0 | 1
CCN(CC)c1ccc(-c2sc(Nc3ccccc3)n[n+]2-c2ccc(F)cc2)cc1 | 31* | -25 | 5 | -16
CCOc1ccc(N=C2NC(=O)S/C2=C\c2ccc(Cl)cc2)cc1 | 5 | 9 | 0 | 0
CC(C)S(=O)(=O)c1nsc2nc(=O)c(/C=C3\C=Nc4ccccc43)c(N)n12 | 0 | -22 | 0 | -3
Cc1cc(C=C2C(=O)c3ccccc3C2=O)c(C)n1-c1ccc(C(=O)O)cc1 | -8 | -1 | 2 | -8
CCc1ccc(NC(=O)CSc2nc3ccccc3nc2N2CCCC2)cc1 | 0 | -4 | -1 | -1
COc1ccc(NC2CCCN(C(=O)CCc3ccncc3)C2)cc1OC (stereo unspecified) | 6 | -6 | 1 | -4
CCN(CC)CCOC(=O)c1ccc(N/C=C(/C#N)c2nc(-c3ccc4c(c3)OCO4)cs2)cc1 | -9 | 5 | 0 | -4
O=C(O)Cc1c[nH]c2cccc(O)c12 | -8 | 15 | 102* | -7
Cn1nccc1NC(=O)Nc1cccc(Cl)c1Cl | 61* | 3 | -2 | -3
O=C(COC(=O)c1ccc[n+]([O-])c1)Nc1ccc(Cl)cc1[N+](=O)[O-] | -4 | 2 | 0 | 2
Cc1cc(C)cc(NS(=O)(=O)c2c(C(=O)N3CCOCC3)c(C)n(C)c2C)c1 | -10 | -1 | -1 | 1
Cc1ccc2c(c1)C(=O)CCN2 | 0 | -21 | 5 | -7
COc1ccc(-c2noc(CCC(=O)NCCc3ccccc3)n2)cc1 | 38* | -4 | 2 | -6
CCN1CCN(Cc2c(O)ccc3c2O/C(=C\C=C\c2ccccc2)C3=O)CC1 | 140* | -137 | 8 | -64
N#CC(C#N)=C1C=C2C=C(N3CCCCCC3)CCC2CC1 (stereo unspecified) | + | i | -14 | -260
CCOC(=O)/C(C#N)=C\c1ccc(N2CCN(C/C=C/c3ccccc3)CC2)cc1 | 76* | -70 | 1 | -8
Cc1nc(NC(=O)C2CC2)sc1C(=O)Nc1ccccc1 | -6 | -7 | 0 | -1
O=C(CSc1nnc(-c2ccncc2)o1)N1CCc2ccccc2C1 | 4 | -5 | -2 | -3
CCOc1ccc(C2C(C#N)=C(N)SC(N)=C2C#N)cc1OCC | 42* | -50 | -5 | -62
CCN(CC)c1ccc(/C=C(/C#N)c2nc3ccccc3[nH]2)c(OC(C)C)c1 | 148* | -291 | 1 | -10
CCc1ccc(Nc2n[n+](-c3ccccc3)c(-c3ccc(N(CC)CC)cc3)s2)cc1 | 33* | -61 | 3 | -18

Bioassay records from PubChem BioAssay.
